Pf growth 96h – P. falciparum growth inhibition at 96 hour, primary screen for plastid delayed-death inhibitors; P. falciparum luciferase reporter growth, 96 h; Potency, µM (top dose mostly 28.7 µM), for the others: at the highest dose activity change, negative = inhibition, most hits filed as inhibitors; 320,000 tested, 6.9% active
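Compounds incubated with erythrocytes infected by luciferase-expressing P. falciparum (2% hematocrit, 0.05% parasitemia final) for 96 hours, 37 C in 5% CO2. Growth inhibition scored as decreased luciferase luminescence.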
AMA1-RON2 inh – inhibitors of Plasmodium falciparum AMA1-RON2 interaction; AlphaScreen AMA1-biotinylated RON2 peptide binding; Potency, µM (top dose mostly 58.2 µM), without a hit: top-dose activity change, negative = inhibition, hits mostly inhibitors; 360,000 tested, 0.2% active; AID 720542;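 also: 0% = vehicle wells and -100% = peptide control; nearly all actives have a fitted effect of over 45% in size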
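AMA1 (3D7) with his tag at 25 nM final met compounds first, then biotinylated RON2 peptide at 25 nM; detection used donor plus acceptor beads, 10 µg/mL apiece, read by AlphaScreen after 30 min at room temperature.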
HCV inhibitor – inhibitors of hepatitis C virus infection; Potency, µM (top dose mostly 41.8 µM), inactives show top-dose activity change, negative = inhibition, usual class: inhibitors; Huh7.5.1 HCVcc-Cre infection, luciferase reporter, 44 h; 340,000 tested, 3.4% active
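After 44 h co-culture of compound, cells and HCVcc-Cre (~0.5 moi), substrate is added for 15 min at room temperature and luciferase measured over 15 sec. Cells were seeded at 1,000/well and pre-cultured 4 h.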
Pf growth 48h – P. falciparum growth inhibition at 48 hours (one generation); Potency, µM (titrated, usually from 28.7 µM), without a hit: at the top dose activity change, negative = inhibition, actives largely listed as inhibitors; P. falciparum luciferase growth in erythrocytes, 48 h; 310,000 tested, 5.9% active; AID 504832
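Parasite viability was followed by luminescence of a genomically integrated firefly luciferase. Cultures held 0.1% parasitemia at 2% hematocrit (final), incubated under 5% CO2 at 37 C.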
Starred values were filed as active, the others as inactive; ? = inconclusive; . = no result shown; [ ] = remark or other dose. Most compounds without a hit are left out; they make up all but 11% or so of the library. Calls follow the shape of the dose curve; as a rule, active = well fitted curve in the direction sought with a large enough effect; inconclusive = small, poorly fitted or top-dose-only effect, or another doubt; inactive = no such curve, though single readings can be large; an effect the other way counts as inactive or inconclusive. Unless noted, % is scaled to controls: 0 for no effect and ±100 for the full control effect; potency is read from the fitted curve at half-maximal effect.

SMILES	Pf growth 96h	AMA1-RON2 inh	HCV inhibitor	Pf growth 48h
Fc1cccc(NC(=S)Nc2ccc(Br)cc2)c1	?	18%	11%	59%
CC(=O)N1CCC(N(CCN2CCOCC2)C(=S)Nc2ccccc2C)CC1	?	6%	26%	0%
Cc1cc(C)nc(NC(=NCCc2c[nH]c3ccccc23)NC(=O)Nc2cccc([N+](=O)[O-])c2)n1	58%	6%	5%	3.3µM*
C=CCN(c1ccccc1)S(=O)(=O)c1ccc2[nH]cc(C(=O)NCCOC)c(=O)c2c1	4.7µM*	-1%	?	?
CN(CCO)C1=NS(=O)(=O)c2cc([N+](=O)[O-])ccc21	-27%	-2%	?	4.1µM*
CCC(=O)N(CCc1ccc(S(N)(=O)=O)cc1)C1CC(=O)N(c2ccc(OC)cc2)C1=O (stereo unspecified)	14%	-11%	0%	15%
COCCN(C(=O)Cc1cccs1)C(C(=O)NCc1ccc(OC)cc1)c1ccc(C(C)C)cc1 (stereo unspecified)	2.9µM*	-1%	-13%	2.1µM*
CCOc1cccc(NC(=O)C2CC(=O)N(C)C(=Nc3ccccc3)S2)c1 (stereo unspecified)	3.7µM*	-18%	-5%	?
O=C(CN1CCC(NC(=O)c2ccccc2Cl)CC1)NCc1ccco1	98%	-8%	8%	22%
CCN(CC)S(=O)(=O)c1ccc2[nH]cc(C(=O)NCCN3CCCCC3C)c(=O)c2c1 (stereo unspecified)	.	-3%	9%	4.1µM*
COC(=O)[C@@]1(Cc2ccc(OC)cc2)[C@H]2c3cc(C(=O)N(C)C)n(CCSCCO)c3C[C@H]2CN1C(=O)c1ccccc1	5.2µM*	9%	10%	2.3µM*
Cc1ccc(C(=O)NC(=S)N(C)C2CCCCC2)cc1	?	92%	10%	-24%
O=C(NCc1cccs1)C1CCN(S(=O)(=O)c2ccc(Br)s2)CC1	20%	8%	-24%	.
CCn1cc(CN2CCC(C(=O)Nc3ccc(Oc4ccccc4)nc3)CC2)cn1	-29%	2%	?	-9%
C[C@@H]1CCN(C(=O)[C@H](CCCNC(=N)N)NS(=O)(=O)c2cccc3c2NC[C@H](C)C3)[C@@H](C(=O)O)C1	1%	.	.	-16%
CCC1=C(OC(=O)N(CC)CC)N2C(=O)OC(=NCCc3c[nH]c4ccccc34)[C@]2(Cc2ccccc2)[C@H]2C1=CC[C@H]1C(=O)N(CC(=O)OC)C(=O)[C@H]12	13µM*	-24%	?	5.2µM*
CC(C)c1nnc(NC(=O)CCS(=O)(=O)Cc2ccccc2)s1	3%	5%	12%	15%
CC(/C=C/c1ccccc1)=N\Nc1nc(C)cc(C)n1	10µM*	68%	13%	?
CC1(C)[C@@H](OC(=O)CCC(=O)O)CC[C@@]2(C)[C@H]1CC[C@@]1(C)[C@H]2C(=O)C=C2[C@H]3C[C@](C)(C(=O)O)CC[C@]3(C)CC[C@@]21C	0%[12.8 µM]	.	.	4%[12.8 µM]
CCn1c(=O)n(CC)c2cc(N3CCCC3)c(NC(=O)c3cccc(Cl)c3)cc21	12µM*	-4%	6.3µM*	?
OCCC1CN(Cc2cc3c(cc2Cl)OCO3)CCN1Cc1ccccc1 (stereo unspecified)	10µM*	-6%	6%	?
O=C1CCCCC(=O)[C@H](O)C[C@H](COCc2ccccc2)O1	.	1%	.	.
CCOC(=O)c1cnc2ccc(OC)cc2c1Nc1ccc(N2CCN(C)CC2)cc1	0.93µM*	-29%	?	1.7µM*
Cc1ccc(NC(=O)CN(C)CC(=O)Nc2ccccc2-c2ccccc2)cc1	13µM*	11%	?	?
O=C(COc1ccc2ccc(=O)oc2c1)Nc1cccc(S(=O)(=O)N2CCCCC2)c1	4.7µM*	11%	?	12µM*
SMILES	Pf growth 96h	AMA1-RON2 inh	HCV inhibitor	Pf growth 48h
Cc1ccc(N(Cc2ccco2)C(=O)c2cccc(S(=O)(=O)N(C)C)c2)cc1	-17%	-4%	-16%	?
COC(=O)c1ccc(NC(=O)c2ccc3c(c2)OCO3)cc1	15µM*	8%	?	97%
Cc1cc(C)n(-c2cc(N3CCN(S(=O)(=O)c4ccc(Cl)cc4)CC3)ccc2[N+](=O)[O-])n1	8%	12%	?	7.4µM*
O=C(CCCOc1ccc(Br)cc1)Nc1ccc(S(=O)(=O)N2CCOCC2)cc1	8.3µM*	0%	?	?
CCOC(=O)c1c[nH]n(-c2ccc(C)cc2)c1=O	-13%	-2%	3%	-3%[5.75 µM]
Cn1ccsc1=NC(=O)c1ccc(S(C)(=O)=O)c([N+](=O)[O-])c1	15%	7%	10µM*	42%
O=C(/C(=C/c1ccc(Cl)cc1)c1nc2ccccc2[nH]1)c1ccccc1	2.3µM*	65%	10µM*	2.9µM*
CC(C)Cn1c(N)c(C(=O)COC(=O)c2ccc(Br)cc2)c(=O)n(C)c1=O	.	15%	?	.
CS(=O)(=O)N(CC(=O)N/N=C/c1ccco1)c1ccccc1Br	-9%	7%	-1%	16%

Bioassay records (PubChem BioAssay)
